In PubChem BioAssay AID2506 (National Center for Advancing Translational Sciences (NCATS), 2010):
“And” between values parts separate entries of the source, which are not always exact repeats. Equal entries are not always repeated. A number with no mark means an inactive call. Calls come from the whole dose curve; as a rule, active = well fitted curve in the direction sought with a large enough effect; inactive = no such curve, though single readings can be large or run the other way.

What follows are compounds tested on 4-diphosphocytidyl-2-C-methyl-D-erythritol kinase IspE (bacterial, species not stated) (assay: Confirmatory Assay for Inhibitors of Human Galactokinase (GALK): CDP-Me assay counterscreen for probe SAR). Settings: Kinase-Glo ATP luminescence, 1 h.
Description: NIH Molecular Libraries Probe Production Centers Network [MLPCN] NIH Chemical Genomics Center [NCGC] MLPCN Grant: R03 MH085689-01 Assay Submitter (PI): Kent Lai (University of Utah School of Medicine, 50 N Mario Capecchi Drive, Salt Lake City, UT 84132) NCGC Assay Overview The GHMP kinase family is a unique class of important enzymes that plays an essential role in many metabolic processes. It contains more than 170 protein members among which are the galactokinase (GALK) and the CMK enzymes. GALK plays a crucial role in galactose processing and is a potential therapeutic target for Classic Galactosemia (OMIM: 230400). CMK is involved for the non-mevalonate synthesis of isoprenoids precursors and natural products like sterols or ubiquinones which are important to many biological functions. Although the sequence identity between GALK and CMK is low, the three-dimensional structures and active sites are highly similar. Therefore to determine the validity and selectivity of an active compound observed in the GALK qHTS screen (AID: 1868), a bioluminescent counter-screen targeting bacterial CMK was developed. In addition, because the mevalonate independent synthesis of isoprenoids are more prevalent in opportunistic pathogens such as bacteria, CMK is a potential novel therapeutic target where selective inhibitors could be used to determine potential antibacterial effects. The CMK (provided by Kent Lai) was assayed using ATP and 4-diphosphocytidyl-2-C-methyl-D-erythritol (CDP-ME; Echelon, cat# I-M052) as substrates. Promega Kinase-Glo Plus (cat# V3774) technology was used to detect the residual ATP following kinetic reaction. Briefly, the Kinase-Glo Plus contains Ultra-Glo [5] luciferase and D-luciferin which generates a bioluminescence signal from the remaining ATP.
NCGC Assay Protocol Summary: Three uL/well of substrate solution (15 uM ATP, 30 uM CDP-ME, 20 mM HEPES pH8.0, 5 mM MgCl2, 40 mM KCl, 1 mM DTT, 0.01% BSA final concentration) was dispensed into 1536-well, assay plates (Greiner, solid white medium-binding plates) with Aurora Discovery BioRAPTR Flying Reagent Dispenser (FRD; Beckton-Dickenson). Compound and control solutions (23 nL) were transferred to the assay plate using the Kalypsys 1536-pin tool. One uL/well enzyme solution (0.25 ug/mL CDP-Me kinase, 20 mM HEPES pH8.0, 5 mM MgCl2, 40 mM KCl, 1 mM DTT, 0.01% BSA final concentration) was then added using the FRD yielding a total kinase reaction volume of 4 uL/ well. After 1 hour of room temperature incubation, 4 uL Kinase-Glo Plus reagent was added for a final assay volume of 8 uL/well. After 1 min, luminescence was detected with the ViewLux plate reader (Perkin Elmer, Waltham, MA) using a 1 sec exposure time and 2x binning settings.

Row | Structure (SMILES) | max response
1 | O=C1CCCC2=C1C1(CCC1)N=C(Nc1nc3ccccc3o1)N2 | 4.72%
2 | O=C1CCCC2=C1C1(CCCCC1)N=C(Nc1nc3ccccc3o1)N2 | -0.522%
3 | O=C1CCCC2=C1C1(CCS(=O)(=O)C1)N=C(Nc1nc3ccccc3o1)N2 (stereo not drawn) | -0.863%
4 | CC1(C)CC(=O)C2=C(C1)NC(Nc1nc3ccccc3o1)=NC2c1cccc(F)c1 (stereo not drawn) | 2.59%
5 | CC1CCC2(C1)N=C(Nc1nc3ccccc3o1)NC1=C2C(=O)CCC1 (stereo not drawn) | 2.87%
6 | O=C1CCCC2=C1C1(CCCC1)N=C(Nc1nc3cc(-c4ccccc4)ccc3o1)N2 | -2.69%
7 | COc1cccc(C2N=C(Nc3nc4ccccc4o3)NC3=C2C(=O)CC(C)(C)C3)c1 (stereo not drawn) | 0.986%
8 | O=C1CCCC2=C1C1(CCCC1)N=C(Nc1nc3ccccc3o1)N2 | 4.68% and -2.85%
9 | CC1(C)CC(=O)C2=C(C1)NC(Nc1nc3ccccc3o1)=NC2c1cccc(O)c1 (stereo not drawn) | 1.58%
10 | O=C1CCCC2=C1C1(CCSC1)N=C(Nc1nc3ccccc3o1)N2 (stereo not drawn) | -0.317%
11 | CC1(C)CC(=O)C2=C(C1)NC(Nc1nc3ccccc3o1)=NC21CCCC1 | -5.27%
12 | Cc1ccc(C2N=C(Nc3nc4ccccc4o3)NC3=C2C(=O)CC(C)(C)C3)cc1 (stereo not drawn) | 2.37%
13 | O=C1CCCC2=C1C1(CCSCC1)N=C(Nc1nc3ccccc3o1)N2 | -0.443%
14 | O=C1CC(c2ccccc2)CC2=C1C1(CCCC1)N=C(Nc1nc3ccccc3o1)N2 (stereo not drawn) | 3.59%
15 | O=C1CCCC2=C1C(c1ccccc1Cl)N=C(Nc1nc3ccccc3o1)N2 (stereo not drawn) | -2.1%
16 | O=C1CCCC2=C1C1(CCCC1)N=C(Nc1nc3cc(Cl)ccc3o1)N2 | 3.11%
17 | COc1ccc(C2N=C(Nc3nc4ccccc4o3)NC3=C2C(=O)CC(C)(C)C3)cc1 (stereo not drawn) | 1.84%
18 | O=C1CCCC2=C1C1(CCOCC1)N=C(Nc1nc3ccccc3o1)N2 | 4.63%
19 | O=C1CCCC2=C1C1(CCCC1)N=C(Nc1nc3cc(Br)ccc3o1)N2 | 5.8%

Row | Structure (SMILES) | max response
20 | CCC1CCC2(C1)N=C(Nc1nc3ccccc3o1)NC1=C2C(=O)CCC1 (stereo not drawn) | 0.524% [middle of 5 runs]
21 | O=C1CCCC2=C1C(c1ccc(Cl)cc1)N=C(Nc1nc3ccccc3o1)N2 (stereo not drawn) | 0.739%
22 | Cc1nc(Nc2nc3ccccc3o2)nc2c1C(=O)CC(C)(C)C2 | -1.17%
23 | Cn1c(NC2=NC3(CCCC3)C3=C(CCCC3=O)N2)nc2ccccc21 | 5.48%
24 | O=C1CCCC2=C1[C@@]1(CCC(c3ccccc3)C1)N=C(Nc1nc3ccccc3o1)N2 (stereo partly drawn) | 3.98%
25 | O=C1CCCC2=C1C1(CCCC1)N=C(Nc1nc3ccccc3n1Cc1ccccc1)N2 | 4.95%
26 | CC1(C)N=C(Nc2nc3ccccc3o2)NC2=C1C(=O)CCC2 | 3.59%
27 | O=C1CC(c2ccccc2)CC2=C1C1(CCCCC1)N=C(Nc1nc3ccccc3o1)N2 (stereo not drawn) | 5.2%
28 | Cc1ccc2nc(NC3=NC4(CCCC4)C4=C(CCCC4=O)N3)oc2c1 | 7.12%
29 | O=C1CCCC2=C1C1(CCCC1)N=C(Nc1nc3cc4ccccc4cc3o1)N2 | 5.94%
30 | O=C1CCC2=C1C1(CCCC1)N=C(Nc1nc3ccccc3o1)N2 | 2.86%
31 | O=C1CCCC2=C1C1(CCCOC1)N=C(Nc1nc3ccccc3o1)N2 (stereo not drawn) | 3.35%
32 | CC1(C)CC(=O)C2=C(C1)NC(Nc1nc3ccccc3o1)=NC2c1ccccc1 (stereo not drawn) | 1.82%
33 | CC1(C)CC(=O)C2=C(C1)NC(Nc1nc3ccccc3o1)=NC2c1ccccc1Cl (stereo not drawn) | 1.88%
34 | Cc1ccc2oc(NC3=NC4(CCCC4)C4=C(CCCC4=O)N3)nc2c1 | 5.2%
35 | COc1ccccc1C1N=C(Nc2nc3ccccc3o2)NC2=C1C(=O)CC(C)(C)C2 (stereo not drawn) | 1.66%
36 | CC1(C)CC(=O)C2=C(C1)NC(Nc1nc3ccccc3o1)=NC2c1cccc(Cl)c1 (stereo not drawn) | 2.44%
37 | O=C1CCC2=C1C(c1ccccc1Cl)N=C(Nc1nc3ccccc3o1)N2 (stereo not drawn) | -0.401%
38 | CC1(C)CC(=O)C2=C(C1)NC(Nc1nc3ccccc3o1)=NC2c1cccnc1 (stereo not drawn) | 1.01%
